Data taken from PubChem BioAssay (Tox21).
Values without a mark were called inactive. Entries that show only a call come without a potency. Activity calls are given as the source filed them. Calls follow the shape of the dose curve; as a rule, active = well fitted activation curve with a large enough effect in the repeat runs; inconclusive = weak or mixed curves; inactive = flat fitted curve, though single readings scatter.

Experiment: A CellTox Green Cytotoxicity Assay to monitor cytotoxicity in HEK293 cells - 0 hour (AID 1224869); also: nearly all actives have a fitted effect of over 50% in size
Conditions: CellTox Green fluorescence; series mostly up to 76.8 µM
From the text: National Center for Advancing Translational Sciences [NCATS]
NIH Chemical Genomics Center [NCGC]
U.S. Environmental Protection Agency [EPA]
National Institutes of Environmental Health Sciences [NIEHS]
National Toxicology Program [NTP]
Cell-based models are critical for drug discovery. Determining the natural cytotoxic effects resulting from test compounds is an essential research activity. A CellTox Green Cytotoxicity Assay to monitor cytotoxicity in real time of continues cell culture during 40 hours of the compound treatment was used to screen Tox21 10K library compounds in Hek293 cells. CellTox Green Cytotoxicity Assay is a nonlytic, homogeneous, biofluorescent method to measure cytotoxicity in cell culture after experimental manipulation. The assay system uses a proprietary asymmetric cyanine dye that is excluded from viable cells but preferentially stains the dead cell's DNA. […] Viable cells produce no appreciable increases in fluorescence. Therefore, the fluorescence signal produced by the binding interaction with dead cell DNA is proportional to cytotoxicity.
The mixture of Hek293 cell suspension and reagents were dispensed at 600cells/6 ul/well in 1536-well tissue culture treated black solid bottom plates using a Multidrop dispenser. After the assay plates were incubated at a 37 C/5% CO2 incubator for 5 hours, 23 nL of compounds dissolved in DMSO, positive and negative controls was transferred to the assay plate by a pintool work station. The plates were incubated at 37 C for 40 hours. The fluorescence intensity were measured at 0h, 8h, 16h, 24h, 32h and 40h time points using ViewLux plate reader during compound treatment.

Row | Structure (SMILES) | Potency | cytotoxicity
1 | O=C(O)CN1C(=O)c2cccc3cccc(c23)C1=O | inactive | –
2 | CCCCCCC(CO)CCCC (stereo not given) | inactive | –
3 | CN1C(CSCC(F)(F)F)Nc2cc(Cl)c(S(N)(=O)=O)cc2S1(=O)=O (stereo not given) | inactive | –
4 | COC(C)(C)OC | inactive | –
5 | C[C@@H]1C[C@H]2[C@@H]3CCC4=CC(=O)C=C[C@]4(C)[C@@]3(F)[C@@H](O)C[C@]2(C)[C@@]1(O)C(=O)COP(=O)(O)O | inactive | –
6 | O=C(O)c1ccc(O)cc1O | inactive | –
7 | OCC(CO)n1cnc(-c2ccc(F)cc2)c1-c1ccnc(Oc2ccccc2)n1 | inactive | –
8 | Nc1nc(-c2ccc([N+](=O)[O-])cc2)cs1 | inactive | –
9 | CCCCCCCC/C=C/C(=O)O | inactive | –
10 | O=C(O)/C=C/c1ccc(O)c(O)c1 | inactive | –
11 | CCCCC[C@H](O)/C=C/[C@H]1[C@H](O)CC(=O)[C@@H]1C/C=C\CCCC(=O)O | inactive | –
12 | CCOC(=O)C(C)O (stereo not given) | inactive | –
13 | CCC1CCC(CCC(=O)O)C1 (stereo not given) | inactive | –
14 | CCN(CC)C(=O)N1CCN(C)CC1 | inactive | –
15 | CC1CCc2nccnc21 (stereo not given) | inactive | –
16 | O=NN(CCCl)C(=O)NCCCl | inactive | –
17 | CCC(CO)(CO)CO | inactive | –
18 | CC(C)(O)CCc1ccccc1 | inactive | –
19 | Cc1ccc(Nc2c(F)cccc2Cl)c(CC(=O)O)c1 | inactive | –
20 | CC(=O)C(C)=O | inactive | –

Row | Structure (SMILES) | Potency | cytotoxicity
21 | CC(C)c1ccc(C(=O)N=C(N)N)cc1S(C)(=O)=O | inactive | –
22 | Cc1ccc(N(CCO)CCO)cc1 | inactive | –
23 | CCCCCCCC(=O)OCCCCCC | inactive | –
24 | NC(=O)CCCCC(N)=O | inactive | –
25 | Nc1ccn([C@H]2CS[C@@H](CO)O2)c(=O)n1 | inactive | –
26 | Nc1nc2ccc(OC(F)(F)F)cc2s1 | inactive | –
27 | CCCCCCOC(=O)CCCCC | inactive | –
28 | Cc1ccc2nc(N)[nH]c(=O)c2c1Sc1ccncc1 | inactive | –
29 | COc1cc(OC)c2ccc(=O)oc2c1 | inactive | –
30 | C1=CCC2CC=CC2C1 (stereo not given) | inactive | –
31 | CC(=O)Oc1cccc(O)c1 | inactive | –
32 | CNc1c2c(nn1C)CCCC2 | inactive | –
33 | Cc1cc(CCC(=O)OCCOCCOCCOC(=O)CCc2cc(C)c(O)c(C(C)(C)C)c2)cc(C(C)(C)C)c1O | inactive | –
34 | O=c1[nH]c2cc(C(F)(F)F)c(N3CCOCC3)cc2n(CP(=O)(O)O)c1=O | inactive | –
35 | CCOc1ncc(F)c(=O)[nH]1 | inactive | –
36 | COC(OC)OC | inactive | –
37 | CCC(Cl)CC(Cl)C(Cl)C(Cl)C(Cl)C(C)Cl (stereo not given) | – | 15.1% [at 15.8 µM]
38 | CCN(CC)CCOC(=O)C(c1ccccc1)c1ccccc1 | inactive | –
39 | O=C(O)CCC(=O)c1ccc(-c2ccccc2)cc1 | inactive | –
40 | O=C(O)CO | inactive | –
